Consider 48 compounds from PubChem BioAssay AID1851 (National Center for Advancing Translational Sciences (NCATS), 2009).

For orientation: AC50 means the concentration at which the activity in the assay is half-maximal.

The whole screen tested about 16,000 compounds, of which about 4,000 (25%) were called active. Not shown: some 26% with an inconclusive outcome. A selection follows. A number with no mark means an inactive call. Calls follow the shape of the dose curve; as a rule, active = well fitted curve in the direction sought with a large enough effect; inconclusive = small, poorly fitted or top-dose-only effect, or effect the other way; inactive = no such curve, though single readings can be large or run the other way.
% is scaled to controls: 0 for no effect and ±100 for the full control effect.

The assay deals with Cytochrome P450 2C9 (Homo sapiens) (UniProt P11712). The assay is described as follows: Cytochrome panel assay with activity outcomes. As to conditions: recombinant CYP, pro-luciferin dealkylation, luminescence, p450-cyp2c9; series mostly up to 57.1 µM; activity, negative = inhibition: at the top concentration.
Sequence of Cytochrome P450 2C9 (Homo sapiens) (P11712 whole entry, looked up): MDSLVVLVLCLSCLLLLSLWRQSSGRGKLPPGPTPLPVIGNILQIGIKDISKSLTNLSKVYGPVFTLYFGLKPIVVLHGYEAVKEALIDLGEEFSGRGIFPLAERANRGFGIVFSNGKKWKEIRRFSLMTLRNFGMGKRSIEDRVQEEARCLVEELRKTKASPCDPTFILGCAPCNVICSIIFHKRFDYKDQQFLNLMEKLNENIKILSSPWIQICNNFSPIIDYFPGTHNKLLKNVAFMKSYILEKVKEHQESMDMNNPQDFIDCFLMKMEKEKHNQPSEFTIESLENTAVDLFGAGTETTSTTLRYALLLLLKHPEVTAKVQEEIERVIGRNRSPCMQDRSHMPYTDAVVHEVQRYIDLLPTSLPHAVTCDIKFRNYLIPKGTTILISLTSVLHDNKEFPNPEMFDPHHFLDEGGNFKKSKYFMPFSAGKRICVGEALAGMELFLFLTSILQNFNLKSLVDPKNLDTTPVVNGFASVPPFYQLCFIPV
As to `CS(=O)(=O)Nc1cccc(-c2cncnc2Nc2ccccc2)c1`, the activity, negative = inhibition is -11.4% [at 2.29 µM].
As for `CCOC(=O)N/N=C1/C[C@@H](O)[C@@H](O)[C@@H]2[C@@H]3C(=O)N(C4CCCCC4)C(=O)[C@H]3CC[C@H]12`, the activity, negative = inhibition is -8.52% [at 11.4 µM].
As to `CC[N+](CC)(CC)CC`, the “activity, negative = inhibition” value is -7.63%.
With `COc1ccccc1N1CCN(C[C@@H](O)COc2cccc3ccccc23)CC1`, the activity, negative = inhibition is 18.2% [at 25.6 µM].
The same measure, in the same setting: under `c1nc(NC2CCNCC2)c2cc(-c3ccc4c(c3)OCO4)ccc2n1` stands 28.6% [at 2.29 µM]; under `CC(C)=CCC/C(C)=C/CO/N=C1/C[C@@H](O)[C@@H](O)[C@@H]2[C@@H]3C(=O)N(Cc4ccc5c(c4)OCO5)C(=O)[C@H]3CC[C@@H]12`, -23.6% [at 11.4 µM]; under `COc1ccc(-n2c(=O)c(-c3ccccc3)nc3cnc(N4CCOCC4)nc32)cc1`, -1.43%.
Turning to `Cn1c(=S)c2[nH]c(SCCN3C(=O)c4ccccc4C3=O)nc2n(C)c1=O`, the activity, negative = inhibition is -3.8% [at 11.4 µM].
For `COc1ccccc1CNc1cc(-c2cccc(C#N)c2)ncn1`, the activity, negative = inhibition was 8.28% [at 2.29 µM].
For the compound `O=C1C(Cc2ccccc2)NC(=S)N1c1ccccc1` (stereo not drawn), the “activity, negative = inhibition” value is -101%.
As for `COCC(=O)N1CCN(c2ccc([N+](=O)[O-])cc2)CC1`, the “activity, negative = inhibition” value was 11.2%.
For `S=C(S)NCCCn1ccnc1`, the AC50 was 2 µM (active).
As for `CS(=O)(=O)N1CCC2(CCN(C(=O)Nc3cccc(C#N)c3)CC2)CC1`, the “activity, negative = inhibition” value is -1.38%.
For `Cc1nc2cnc(N3CCN(C)CC3)nc2n(CCc2ccccc2)c1=O`, the “activity, negative = inhibition” value is 0.67%.
As for `O=C1C=C(c2cccs2)CC(c2cccs2)C1n1cnc([N+](=O)[O-])c1` (stereo not drawn), the AC50 was 14.1 µM (active).
On to `CC(=O)[C@@H]1CC[C@@H]2[C@@H]3C[C@H](C)C4=CC(=O)CC[C@@]4(C)[C@H]3[C@H](O)C[C@]21C`, for which the AC50 is 0.398 µM (active).
`CC(=O)Nc1ccc(N2C(=O)CC(c3ccccc3)CC2=O)cc1`: the AC50 entry was “inactive”.
`Cc1cccc(NC(=O)Cn2cccc2)c1`: the “activity, negative = inhibition” value was -26.4%.
As for `O=[N+]([O-])c1ccccc1N=Nc1c(O)[nH]c2ccc(S(=O)(=O)O)cc12`, the activity, negative = inhibition was -11% [at 11.4 µM].
Consider `CCCCCCCCOC1OC(CO)C(O)C(O)C1NC(C)=O` (stereo not drawn), for which the “activity, negative = inhibition” value is 11.5%.
Same read-out and setting: to `NCCOB(c1ccccc1)c1ccccc1` belongs -20%; to `Cn1c(=O)n(C)c2cc([N+](=O)[O-])c(N3CCN(C(=O)c4ccccc4Cl)CC3)cc21`, 3.49%.
`CCc1ccc(N2CC(C(=O)N/N=C/c3cccc([N+](=O)[O-])c3)CC2=O)cc1` (stereo not drawn): the AC50 was 3.55 µM (active).
As to `CCCCOC(=S)NC(=O)c1sc2ccccc2c1Cl`, the AC50 was 0.282 µM (active).
For `NC(=O)C1CCN(C(=O)OCc2ccccc2)CC1`, the “activity, negative = inhibition” value was -21.8%.
Still for that read-out and setting: to `CSc1nncn1/N=C/c1ccc2c(c1)OCO2` belongs -11.2%.
Turning to `N#Cc1cccc(-c2ccc3ncnc(NC4CCNCC4)c3c2)c1`, the activity, negative = inhibition is 10.5% [at 2.29 µM].
As to `CC(C)OP(=O)(OC(C)C)C(NC(=O)c1ccc(Br)cc1)c1ccccc1` (stereo not drawn), the AC50 is 10 µM (active).
Turning to `O=C1c2ccccc2C(=O)N1C[C@]1(C(=O)O)NCCS1(=O)=O`, the activity, negative = inhibition was -4.49% [at 11.4 µM].
In the case of `Cc1noc(C)c1C(=O)N1CCC2(CCCN(c3ccncc3)C2)CC1`, the “activity, negative = inhibition” value was 9.67%.
Turning to `Cc1ccc(NC(=O)Cn2nc([N+](=O)[O-])c(Br)c2C)cc1C`, the half-maximal activity concentration (AC50) was 14.1 µM (active).
As to `COc1ccc(F)cc1S(=O)(=O)NC(Cc1ccccc1)C(N)=O` (stereo not drawn), the “activity, negative = inhibition” value is -18.3%.
Take `CC[N+](CC)(CC)CC(=O)Nc1c(C)cccc1C`: the “activity, negative = inhibition” value is 9.55%.
For the compound `Cc1[nH]n2c(=O)c(C#N)c(-c3ccccc3)nc2c1-c1ccccc1`, the AC50 is 11.2 µM (active).
For the compound `COc1ccc(C(O)P(=O)(OC(C)C)OC(C)C)cc1OC` (stereo not drawn), the AC50 is 7.94 µM (active).
`CCN1C(=O)CC(N2CCN(CC(=O)NC(C)C)CC2)C1=O` (stereo not drawn): the “activity, negative = inhibition” value was 28.9%.
The same measure, in the same setting: under `CCN1CC=C2C(C#N)=C(N)C(C#N)(C#N)[C@H](c3ccoc3)[C@H]2C1` stands -27.5%; under `N#Cc1cccc(-c2nc(Nc3ccccc3)c3ccccc3n2)c1`, -3.27% [at 2.29 µM]; under `Cc1nc(CN2CCCCC2)c(O)c(=O)[nH]1`, 7.96% [at 11.4 µM].
For the compound `CC(C)C(=O)C(C)(C)CCc1ccccn1`, the activity, negative = inhibition was 13.3% [at 11.4 µM].
For the compound `CCC(=O)O[C@@H]1[C@H](C)O[C@H](O[C@H]2[C@@H](N(C)C)[C@H](O)[C@@H](O[C@@H]3[C@@H](CC=O)C[C@@H](C)[C@@H](O)/C=C\C=C/C[C@@H](C)OC(=O)C[C@@H](OC(=O)CC)[C@H]3OC)O[C@H]2C)C[C@]1(C)O`, the “activity, negative = inhibition” value was 4.08% [at 25.6 µM].
For the compound `COC(=O)[C@@]1(Cc2ccc(OC)cc2)[C@H]2c3cc(C(=O)N4CCCC4)n(CCc4c[nH]c5ccc(O)cc45)c3C[C@H]2CN1C(=O)c1ccccc1`, the AC50 is 3.16 µM (active).
For the compound `CCOC(=O)c1[nH]c2cc(OC)c(OC)cc2c1NC(=O)c1ccc2c(c1)OCO2`, the “activity, negative = inhibition” value was 8.15%.
With `COC(=O)[C@@]1(Cc2ccc(F)cc2)[C@H]2c3cc(C(=O)N(C)C)n(Cc4ccc(C)o4)c3C[C@H]2CN1C(=O)c1ccccc1`, the AC50 is 10 µM (active).
With `COC(=O)c1ccc(NC(=O)Cn2nc(-c3ccncc3)nc2SCC(=O)Nc2nccs2)cc1`, the AC50 is 0.224 µM (active).
Consider `O=C(COc1ccc2ccccc2c1)NNC(=O)Cc1cccc2ccccc12`, for which the “activity, negative = inhibition” value was 4.04%.
Regarding `Cc1c(S(=O)(=O)O)ccc(N=Nc2c(O)c(C(=O)O)cc3ccccc23)c1Cl`, the activity, negative = inhibition was -11.1% [at 11.4 µM].
For `Nc1c2c(=O)oc(-c3ccccc3)cc2nn1-c1ccccc1`, the concentration at half-maximal activity (AC50) is 10 µM (active).
